HP1b binding inh: blocks HP1-beta chromodomain binding to methylated histone tails; P83916; AlphaScreen HP1-beta / biotin-H3K9me3 peptide binding; Potency, µM (doses to about 114 µM), without a hit: at the top dose activity change, negative = inhibition, actives largely listed as inhibitors; hit rate 0.56% among 390,000; AID 540317; also: nearly all actives have a fitted effect of over 70% in size
Target sequence (P83916 whole entry, looked up): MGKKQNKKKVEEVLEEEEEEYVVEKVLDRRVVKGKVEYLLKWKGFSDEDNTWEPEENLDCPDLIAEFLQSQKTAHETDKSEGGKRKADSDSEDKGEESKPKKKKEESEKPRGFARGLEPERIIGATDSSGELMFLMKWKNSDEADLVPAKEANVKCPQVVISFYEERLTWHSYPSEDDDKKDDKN
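HP1-beta protein (50 nM final) preincubated 30 min at room temperature with biotinylated H3(1-18)K9me3 peptide (50 nM) in PBS pH 7.4, 0.01% Tween-20, then compound added for 30 min. AlphaScreen streptavidin donor/nickel chelate acceptor beads (10 ug/mL final), 30 min dark, luminescence read.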
G9a block: inhibitors of human histone lysine methyltransferase G9a | G9a H3K9 monomethylation, AlphaScreen, 2 h | Potency, µM (top dose mostly 102 µM), without a hit: at the top dose activity, negative = inhibition, usual class: inhibitors | hit rate 8.8% among 350,000 | AID 504332; also: % is scaled to controls: 0 for no effect and ±100 for the full control effect; nearly all actives have a fitted effect of over 75% in size
Target sequence (Q96KQ7 913-1193 limits assumed): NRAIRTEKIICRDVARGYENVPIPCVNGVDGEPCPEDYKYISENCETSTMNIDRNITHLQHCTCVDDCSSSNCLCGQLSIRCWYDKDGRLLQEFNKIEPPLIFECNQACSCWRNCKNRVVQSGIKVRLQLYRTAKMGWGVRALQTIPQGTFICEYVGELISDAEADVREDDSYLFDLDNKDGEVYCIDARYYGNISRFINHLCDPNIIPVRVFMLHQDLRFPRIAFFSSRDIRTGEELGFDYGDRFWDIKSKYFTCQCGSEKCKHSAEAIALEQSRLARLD
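Using a bead-based AlphaScreen, monomethylated H3K9 product from 2 h room-temperature reactions (G9a 20 nM, peptide 500 nM, SAM 20 uM) was detected with 0.5 ug/mL rabbit anti-H3K9me1 antibody.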
BAZ2B inh: inhibitors of human BAZ2B bromodomain | AlphaScreen BAZ2B-H3K14Ac peptide displacement | Potency, µM (doses to about 114 µM), inactives show top-dose activity change, negative = inhibition, most hits filed as inhibitors | hit rate 4.4% among 360,000; also: % is scaled to controls: 0 for no effect and ±100 for the full control effect; nearly all actives have a fitted effect of over 60% in size
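BAZ2B 50 nM plus b-H3(5-23)K14Ac 50 nM, PBS pH 7.4/0.01% Tween-20, 30 min RT; compound added (max 110 uM), 30 min RT; streptavidin donor/Ni-chelate acceptor beads 10 ug/mL final, 20 min dark; AlphaScreen read.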
L3MBTL1 block: inhibitors of human L3MBTL1 | hit rate 0.66% among 230,000 | AlphaScreen L3MBTL1–H3K9me1 peptide binding | Potency, µM (series often up to 57.1 µM), without a hit: at the highest dose activity, negative = inhibition, hits mostly inhibitors; also: % is scaled to controls: 0 for no effect and ±100 for the full control effect; nearly all actives have a fitted effect of over 60% in size
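First, the protein-peptide complex forms for 30 min at room temperature (L3MBTL1 50 nM, biotinylated H3K9me1 peptide 75 nM). Next, compounds are pin-transferred and incubated 30 min. Finally, AlphaScreen beads are added and read after 30 min.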
JMJD2A Tudor inh: blocks the human JMJD2A Tudor domain; O75164; AlphaScreen JMJD2A-Tudor / H3K4me3 peptide binding; Potency, µM (doses to about 114 µM), for inactives: at the highest dose activity change, negative = inhibition, hits mostly inhibitors; hit rate 4.4% among 390,000; AID 504339; also: % is scaled to controls: 0 for no effect and ±100 for the full control effect; nearly all actives have a fitted effect of over 50% in size
* hit, by the source's call; ? = inconclusive; nt = no result shown; [ ] = dose if it differs, or a comment. Rows were chosen to be rich in hits. Some 11% of all compounds tested hit in one or more screens of this group. Calls follow the shape of the dose curve; as a rule, active = well fitted inhibition curve with a large enough effect; inconclusive = small, poorly fitted or top-dose-only effect; inactive = no such curve, though single readings can be large or run the other way. Potency is read from the fitted curve at half-maximal effect.

SMILES	HP1b binding inh	G9a block	BAZ2B inh	L3MBTL1 block	JMJD2A Tudor inh
Fc1cccc(NCCc2c[nH]c3ccccc23)n1	13.2%	1.2%[12.7 µM]	-38.9%	nt	?
COc1ccccc1CNc1ccc(-c2nc(C)no2)cc1[N+](=O)[O-]	52.3%	-25.7%[59 µM]	-2.3%	nt	-6.0%
COc1cc(/C=C2\SC(=Nc3ccccc3)N(CCc3c[nH]c4ccccc34)C2=O)ccc1OC(C)C(=O)O (stereo unspecified)	?	6.31µM*	44.7µM*	-5.3%	56.2µM*
O=S(=O)(c1ccc(N2CCOCC2)c(Cl)c1)N1CCOCC1	30.6%	2.8%	0.6%	nt	-5.5%
CCCn1c(SCC(=O)N2CCN(C(C)=O)CC2)nc2sc3c(c2c1=O)CCC3	27.5%	70.8µM*	-15.1%	nt	-32.1%
C#CCOCCOCCOCCNc1nc(N2CCN(C(=O)[C@H](Cc3cc4ccccc4[nH]3)n3cc([C@@H](N)Cc4ccc(O)cc4)nn3)CC2)nc(N2CCN(C(=O)[C@H](Cc3cc4ccccc4[nH]3)n3cc([C@@H](N)CC(C)C)nn3)CC2)n1	-23.7%	?	?	nt	50.1µM*
CCOc1ccc(C(=O)N/N=C/c2cccc3cccnc23)cc1	24.4%	21.9%[59 µM]	20µM*	?	79.4µM*
Cc1cccc(C(C)C)c1NC(=O)Cn1c(=O)oc2cc(S(=O)(=O)N3CCCC3)ccc21	29.9%	0.0%[59 µM]	0.8%	nt	-10.1%
CN(Cc1ccccc1)C(=O)COC(=O)c1ccc[nH]c1=O	22.9%	nt	nt	9.5%	22.4µM*
CC1C(=O)N2CCCc3cc(NS(=O)(=O)c4ccc(F)cc4)cc1c32 (stereo unspecified)	-13.2%	50.1µM*	-2.2%	20.0%	-13.1%
O=C(COc1cccc2cccnc12)NNC(=S)Nc1ccccc1	nt	17.8µM*	2.2%	nt	nt
Cc1cc(C)cc(OCC(=O)Nc2nc(-c3ccccn3)cs2)c1	-36.3%	22.4µM*	-6.4%	-2.0%	-22.6%
O=C(Nc1ccc(Br)cc1)c1cc(S(=O)(=O)N2CCc3ccccc32)ccc1F	47.4%	20.1%[59 µM]	7.7%	nt	-14.4%
CC(=NNC(=S)Nc1ccc(C)cc1)c1ccccn1	?	nt	nt	nt	79.4µM*
CN1CCN(c2ccccc2NC(=O)COc2ccc(Cl)cc2)CC1	6.3%	3.9%	-15.8%	nt	-11.1%
Cc1ccc(-n2cc[nH]c2=S)c(C)c1	-12.1%	8.91µM*	-11.3%	11.4%	-6.9%
O=C(NC(=S)Nc1ccccc1[N+](=O)[O-])c1cncc(Br)c1	-10.0%	44.7µM*	-27.7%	-1.5%	-29.2%
O=C(NNC(=S)Nc1ccc(C(=O)O)c(O)c1)c1ccncc1	-30.5%	nt	nt	nt	?
CC1CN2C(c3ccc([N+](=O)[O-])cc3)=CSC2=N1 (stereo unspecified)	?	14.4%[0.501 µM]	-6.3%	1.6%[2.29 µM]	79.4µM*
Fc1ccc(Nc2nc(N3CCOCC3)nc(N3CCOCC3)n2)cc1	32.8%	44.7µM*	?	nt	?
COc1ccc(-c2noc(-c3cccc(OC)c3OC)n2)cc1	132.6%	26.6%[59 µM]	76.9%	nt	114.8%
CC1(C)CC(N2CCCC2)=CC(=[N+]2CCCC2)C1	-1.2%	?	79.4µM*	?	-15.1%
O=C1N(Cc2cccc(Cl)c2)C[C@@H]2C[C@@H](c3cccn3-c3cccnc3)N3CCC[C@@]123	2.1%	50.1µM*	?	-21.1%	?
CCc1ccccc1NC(=O)Nc1nnc(N2CCCC2)s1	0.0%	-33.7%[59 µM]	-7.1%	nt	-11.3%
CN(CC(=O)Nc1ccc(N2CCOCC2)cc1)CC(=O)Nc1ccc([N+](=O)[O-])cc1Br	16.1%	-34.8%	-27.3%	23.4%	-19.6%
SMILES	HP1b binding inh	G9a block	BAZ2B inh	L3MBTL1 block	JMJD2A Tudor inh
C=CCN1C(=O)/C(=C\C=C2\N(C)c3ccccc3C2(C)C)SC1=S	?	15.8µM*	?	-11.2%	?
C/C(=N\NC(=O)CSc1nc2ccccc2o1)c1cccc(O)c1	18.2%[57 µM]	-5.5%	-4.6%	nt	-21.4%
O=C(NCCc1ccc(Cl)cc1)c1cc(-c2ccccn2)nc2ccccc12	-0.6%	18.2%[59 µM]	-21.2%	nt	22.4µM*
CCC(CC)C(=O)Nc1ccc2nc(SCC(=O)N3CCOCC3)sc2c1	21.1%	-4.3%[59 µM]	-4.6%	nt	-17.5%
NS(=O)(=O)c1ccc(N/N=C/C=C/c2ccccc2[N+](=O)[O-])cc1	?	31.6µM*	?	nt	?
CCOc1ccccc1CNc1ncnc2c1nc1n2CCCC1	46.9%	-3.0%[59 µM]	1.3%	nt	-1.7%
Cc1ccc(-c2nnc3sc(C4COc5ccccc5O4)nn23)cc1 (stereo unspecified)	22.3%	-4.3%[59 µM]	-3.1%	2.8%	-22.4%
O=C(c1ccco1)N1CCN(C(=O)c2cc3c(s2)-c2ccccc2OC3)CC1	58.1%	44.7µM*	?	-3.8%	-4.1%
COc1cc(SC)ccc1C(=O)N1CCn2c3c(c4cc(C)ccc42)CCCC31 (stereo unspecified)	-20.2%	-40.4%[59 µM]	-15.1%	nt	-14.9%
COC(=O)c1ccccc1-c1ccc(/C=C2\C(=O)N(c3ccccc3)N=C2c2ccccc2)o1	1.41µM*	7.08µM*	3.16µM*	-4.0%	?
O=C(NCCN1CCCCCC1)c1ccc(CS(=O)(=O)c2ccc(Br)cc2)o1	18.0%	?	4.7%	17.8%	?
C=C1CC2C3C=C(C)C4=CC(=O)CCC4(C)C3CCC2(C)[C@@]1(OC(C)=O)C(C)=O (stereo partly specified)	nt	17.8µM*	nt	nt	nt
CCCS(=O)(=O)N1CCCC(C(=O)N2CCCCC2)C1 (stereo unspecified)	15.6%	-9.4%	-10.9%	nt	-29.5%
CN(C)c1ccc(C(CNS(=O)(=O)c2ccc(Br)cc2)N2CCCC2)cc1 (stereo unspecified)	?	17.8µM*	35.5µM*	nt	44.7µM*
O=C(NC1CCCCCC1)c1c(O)c2ccccc2[nH]c1=O	8.4%	?	-6.7%	-3.2%	-26.8%
O=C(Oc1ccccc1)N1CCC2(CC1)CCN(c1ccncc1)CC2	nt	3.4%[12.7 µM]	nt	nt	nt
CO/N=C\CC(=O)Nc1ccc(F)cc1	?	6.5%[12.7 µM]	10.8%	0.5%	-13.8%
CC(C)n1c(O)c(N=NC(=O)C2COc3ccccc3O2)c2ccccc21 (stereo unspecified)	-21.6%	35.5µM*	?	-16.6%	?
O=C1CCCC2=C1C(c1ccncc1)n1c(nc3ccccc31)N2 (stereo unspecified)	-2.7%	nt	7.8%	13.2%	56.2µM*
Cc1cc(C)cc(OC(C)C(=O)Nc2ccccc2C(=O)NCc2cccnc2)c1 (stereo unspecified)	27.1%	50.1µM*	-28.6%	nt	-25.4%
Cc1ccc(OCCCCn2ccnc2C)c(C)c1	?	2µM*	22.4µM*	-10.4%	1µM*
COc1ccc(CN2CCN(c3cccc(C)c3C)CC2)cc1OC	16.7%	11.2µM*	56.2µM*	nt	7.4%
C=CCNC(=O)c1c(CSc2ccc(F)cc2)noc1C(=O)NCCC	33.9%	-6.1%[2.33 µM]	11.2%	13.6%	-6.2%
CCOC(=O)c1cc2c(=O)n3cccc(C)c3nc2n(Cc2ccco2)c1=NC(=O)c1cccnc1	15.3%	8.1%[12.7 µM]	79.4µM*	-9.6%[11.4 µM]	?
COc1ccc(C(=O)c2sc(Nc3ccccc3)nc2N)cc1OC	-24.0%	70.8µM*	-32.5%	nt	?
